Screens (PubChem BioAssay)
Many of the other results were omitted from the sample, so hits are more common in it than they were.
Tg IFNy HTS: inhibitors of Toxoplasma gondii growth with IFN-gamma. Toxoplasma gondii growth in IFN-gamma-treated host cells; active compounds read low. AID 1259416. activity change, negative = inhibition, % (no concentration beside the values). 69,000 tested, 3.8% active; in the data active means activity change below about -70%, passing the limit was not always enough;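 further: host cells are HeLa cells infected with Toxoplasma gondii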
Starred values were filed as active, the others as inactive; i = inactive; ! = not active in a repeat.

SMILES | Tg IFNy HTS
N#Cc1ccccc1NC(=O)c1cc2cccnc2n(Cc2ccc(Cl)cc2)c1=O | -8
CC(C)C(=O)N1CCCc2cc(C(O)CN3CC=C(c4ccc(F)cc4)CC3)ccc21 (stereo unspecified) | -9
CCC1/C=C/C=C/C[C@H](C)[C@@H](O)[C@](C)(O)C(=O)[C@@H](C)[C@H](O)[C@@H](C)C(=O)[C@H](C)[C@@H](O)[C@H](C)/C=C/C(=O)OC2[C@@H](C)C(CC1)OC1(CC[C@@H](C)C(C[C@H](C)O)O1)[C@@H]2C (stereo partly specified) | -60
Cc1ccc(CN2CCN(CC3CC3)c3ncccc3C2)s1 | 0
Cc1nc(C(F)(F)F)nc(N2CCOC3(CNCCOC3)C2)c1C (stereo unspecified) | -4
CCCN(CCC)C1CCc2cccc(O)c2C1 (stereo unspecified) | 16
Oc1ccc2c3c1O[C@H]1c4[nH]c5c(c4C[C@@]4(O)[C@@H](C2)N(CC2CC2)CC[C@]314)C[C@@]1(O)[C@H]2Cc3ccc(O)c4c3[C@@]1(CCN2CC1CC1)[C@H]5O4 | 12
Cc1cccc(C(C(=O)NCCc2cnc[nH]2)N(C)C)c1 (stereo unspecified) | 8
CC(C)CN1CCC2(CC1)C(=O)Nc1ccc(C(=O)NC3CC3)cc12 | 35
COc1ccc(CCNC(=O)c2cc3cccnc3n(Cc3ccccc3)c2=O)cc1OC | 15
COC(=O)c1ccccc1NC(=O)c1cc2cccnc2n(Cc2ccccc2)c1=O | 4
COc1cccc([C@@H]2CN(C(=O)C3CCOCC3)[C@@H]3C4CCN(CC4)[C@@H]32)c1 | -2
CN1CCN2CCN(Cc3cnn4cccnc34)CC2C1 (stereo unspecified) | 1
O=C(Nc1ccc(F)cc1)c1c(O)c2cccnc2n(Cc2ccccc2)c1=O | 255
Cc1ccc(NC(=O)c2cc3cccnc3n(Cc3ccc(F)cc3)c2=O)cc1 | 85
CCN1C[C@@H]2[C@H](C1)OC[C@@H]2C(=O)Nc1cccnc1 | -35
c1cnc2c(c1)CN(Cc1ccoc1)CCN2CC1CC1 | -12
Cc1cccc(CN2C[C@H]3OCCN(CC4CCCO4)[C@H]3C2)n1 (stereo partly specified) | 1
O=C1[C@H]2CCNC[C@H]2OCCN1c1ccccc1 | 4
CCn1nc(C)c(CNC(C)Cc2cccc(F)c2)c1C (stereo unspecified) | -50
O=C(Nc1ccc(Cl)cc1)c1cc2cccnc2n(Cc2ccccc2)c1=O | 141
COc1ccc(NC(=O)c2c(O)c3cccnc3n(Cc3ccccc3)c2=O)cc1 | 0
O=C(NCCC(c1ccccc1)c1ccccc1)c1cc2cccnc2n(Cc2ccccc2)c1=O | 10
C[C@]12CC[C@H](OC3OC(O)C(O)C(O)C3O)C=C1CCC1C2CC[C@]2(C)[C@@H](c3ccc(=O)oc3)CC[C@]12O (stereo partly specified) | -80*
O=C(Nc1ccccc1C(F)(F)F)c1cc2cccnc2n(Cc2ccccc2)c1=O | 4
SMILES | Tg IFNy HTS
CC(O)CN1C[C@H]2CCC[C@@H](CNc3ncccn3)[C@@H]2C1 (stereo partly specified) | 14
COCCN1CCOC2CCN(C(=O)Cc3cccnc3)CCC21 (stereo unspecified) | 8
c1cncc(OCC23CCCOC2CCN(Cc2ccoc2)C3)c1 (stereo unspecified) | -20
CC1(C)C(=O)C=C[C@@]2(C)C1C(=O)C(=O)[C@]1(C)C2CC[C@@]2(C)[C@H](c3ccoc3)C[C@H]3O[C@]321 (stereo partly specified) | -79*
Cc1cccnc1CC(C)N(C)Cc1nc[nH]c1C (stereo unspecified) | 7
CCCc1nc(-c2ccccn2)nc(OC(=O)N(C)C)c1Cc1c(F)cccc1Cl | -98*
O=C(Nc1ccc(F)cc1F)c1c(O)c2cccnc2n(Cc2ccccc2)c1=O | -22
CC(=O)NC1CCSC1=O (stereo unspecified) | -78*!
CC(=O)OCC(=O)[C@H]1CC[C@H]2[C@@H]3CC[C@H]4C[C@H](O)CC[C@]4(C)[C@H]3C(=O)C[C@]12C | 2
CCOC(C(=O)OCCCN1CCCCCC1)(c1ccccc1)c1ccccc1 | -80*
COc1ccccc1CNC(=O)c1cc2cccnc2n(Cc2ccccc2F)c1=O | 11
CC(CCc1ccccc1)NC(=O)c1cc2cccnc2n(Cc2ccccc2)c1=O (stereo unspecified) | -29
O=C(Nc1ccc(Cl)cc1)c1c(O)c2cccnc2n(Cc2ccccc2)c1=O | 44
COc1ccc(CC(=O)N2CCN(Cc3ccc4c(c3)OCO4)CC2)cc1OC | 13
C[C@]12CCC(=O)C=C1CCC1C2CC[C@@]2(C)C1CC[C@@H]2O (stereo partly specified) | -88*
COC(=O)CN1CN(c2ccccc2)C2(CCN(Cc3ccc4ccccc4c3)CC2)C1=O | -8
COc1ccc(-c2ccccc2N2CCNCC2)c2ccc(C)nc12 | -3
CC(=O)OC1CC[C@@]2(C)C(CCC3C2CC[C@]2(C)C(C4=CC(=O)OC4)C(OC(C)=O)CC32O)C1 (stereo partly specified) | -80*
C[C@@H]1C[C@@H]([C@H](O)CC2CC(=O)NC(=O)C2)C(=O)[C@@H](C)C1 | -79*
COC(=O)c1ccc(NC(=O)c2cc3cccnc3n(Cc3ccccc3)c2=O)cc1 | 99
O=C(Nc1ccc(C(F)(F)F)cc1)c1cc2cccnc2n(Cc2ccccc2F)c1=O | 17
CCn1nc(C)c(CNC(C)Cc2cccc(OC)c2)c1C (stereo unspecified) | -1
CCNC(=O)[C@H]1O[C@@H](n2cnc3c(N)ncnc32)[C@H](O)[C@@H]1O | 7
CN1CCC2(CC1)NC(=O)CC2c1ccccc1 (stereo unspecified) | 99
O=C(NCc1ccc(F)cc1F)c1c(O)c2cccnc2n(Cc2ccccc2)c1=O | -104*
SMILES | Tg IFNy HTS
CCC1(O)C(=O)OCc2c1cc1n(c2=O)Cc2cc3ccccc3nc2-1 (stereo unspecified) | -106*
CCN(CC)C(C)C(=O)c1ccccc1 (stereo unspecified) | 21
c1cnc(N2CCO[C@H]3CN(Cc4cccs4)C[C@@H]32)nc1 | -71*
CCCCOC(=O)c1ccc(NC(=O)c2cc3cccnc3n(Cc3ccccc3F)c2=O)cc1 | -20
COCCCNC(=O)c1cc2cccnc2n(Cc2ccc(F)cc2)c1=O | -9
COc1ccc(CCNC(=O)c2cc3cccnc3n(Cc3ccc(Cl)cc3)c2=O)cc1OC | -10
O=C(NCCc1cccs1)C1C2CCC1CNC2 (stereo unspecified) | 52
COc1ccc(NC(=O)c2cc3cccnc3n(Cc3ccccc3)c2=O)cc1OC | 82
C[C@H]1CCC/C=C/[C@@H]2C[C@H](O)C[C@H]2[C@H](O)/C=C/C(=O)O1 | -77*
COc1ccc2c(c1)C1(CCN(C(=O)c3ccc(N(C)C)c4ccccc34)CC1)CC2CC(=O)O (stereo unspecified) | -38
Cc1ccc(F)c(NC(=O)c2c(O)c3cccnc3n(Cc3ccccc3)c2=O)c1 | 71
Cc1ccccc1CNC(=O)c1c(O)c2cccnc2n(Cc2ccccc2)c1=O | -119*
CC(=O)O[C@H]1C[C@H](O[C@H]2[C@@H](O)C[C@H](O[C@H]3[C@@H](O)C[C@H](O[C@H]4CC[C@@]5(C)C(CCC6C5C[C@@H](O)[C@]5(C)[C@@H](C7=CC(=O)OC7)CC[C@]65O)C4)O[C@@H]3C)O[C@@H]2C)O[C@H](C)[C@H]1O[C@@H]1O[C@H](CO)[C@@H](O)[C@H](O)[C@H]1O (stereo partly specified) | -73*
Cc1ncc(CC(=O)N2CCN(C)C(c3ccccc3)C2)c(=O)[nH]1 (stereo unspecified) | -3
O=C(c1nc(=O)[nH]c2ccccc12)N1CCCC2(CCNC2)C1 (stereo unspecified) | 4
CC(C)=CCC[C@]1(C)C=Cc2c(O)c3c(c(CC=C(C)C)c2O1)O[C@]12C(=C[C@@H]4C[C@H]1C(C)(C)O[C@@]2(CC=C(C)C(=O)O)C4=O)C3=O | -85*
COCCNC(=O)[C@@H]1CCO[C@@H]2CCN(Cc3cc(C)on3)C[C@H]21 | -21
CCN(CC)c1ccc(C2NCCc3[nH]cnc32)c(O)c1 (stereo unspecified) | 7
CCN(CC)CCN1CCO[C@@H]2[C@@H](OCc3ccccn3)CC[C@H]21 | -2
COCCN1CCN(Cc2cnn(C)c2)Cc2cccnc21 | 63
CC(NC(=O)c1cc2cccnc2n(Cc2ccccc2)c1=O)c1ccccc1 (stereo unspecified) | -91*
O=C(Nc1ccc2c(c1)OCCO2)c1c(O)c2cccnc2n(Cc2ccccc2)c1=O | 211
CC(=O)[C@H]1CC[C@H]2[C@@H]3CC[C@H]4C[C@H](O)CC[C@]4(C)[C@H]3C(=O)C[C@]12C | 17
O=C(Nc1ccc(F)c(F)c1)c1c(O)c2cccnc2n(Cc2ccccc2)c1=O | -58
